Source: ChEMBL document CHEMBL2218924, “A broad activity screen in support of a chemogenomic map for kinase signalling research and drug discovery” (Biochem J, 2013)

Experiments:
[1] = biological target: Calcium/calmodulin-dependent protein kinase type 1 (Homo sapiens) (UniProt Q14012); details: at 1 µM
[2] = biological target: Calcium/calmodulin-dependent protein kinase type 1 (Homo sapiens) (UniProt Q14012); details: at 10 µM
[3] = biological target: Calcium/calmodulin-dependent protein kinase type II subunit beta (Homo sapiens) (UniProt Q13554); details: at 1 µM
[4] = biological target: Calcium/calmodulin-dependent protein kinase type II subunit beta (Homo sapiens) (UniProt Q13554); details: at 10 µM
[5] = biological target: Calcium/calmodulin-dependent protein kinase type II subunit gamma (Homo sapiens) (UniProt Q13555); details: at 1 µM
[6] = biological target: Calcium/calmodulin-dependent protein kinase type II subunit gamma (Homo sapiens) (UniProt Q13555); details: at 10 µM
[7] = biological target: Calcium/calmodulin-dependent protein kinase type II subunit delta (Homo sapiens) (UniProt Q13557); details: at 1 µM
[8] = biological target: Calcium/calmodulin-dependent protein kinase type II subunit delta (Homo sapiens) (UniProt Q13557); details: at 10 µM
[9] = biological target: T1, Calcium/calmodulin-dependent protein kinase type IV (Homo sapiens) (UniProt Q16566); details: at 1 µM
T1 sequence (whole entry): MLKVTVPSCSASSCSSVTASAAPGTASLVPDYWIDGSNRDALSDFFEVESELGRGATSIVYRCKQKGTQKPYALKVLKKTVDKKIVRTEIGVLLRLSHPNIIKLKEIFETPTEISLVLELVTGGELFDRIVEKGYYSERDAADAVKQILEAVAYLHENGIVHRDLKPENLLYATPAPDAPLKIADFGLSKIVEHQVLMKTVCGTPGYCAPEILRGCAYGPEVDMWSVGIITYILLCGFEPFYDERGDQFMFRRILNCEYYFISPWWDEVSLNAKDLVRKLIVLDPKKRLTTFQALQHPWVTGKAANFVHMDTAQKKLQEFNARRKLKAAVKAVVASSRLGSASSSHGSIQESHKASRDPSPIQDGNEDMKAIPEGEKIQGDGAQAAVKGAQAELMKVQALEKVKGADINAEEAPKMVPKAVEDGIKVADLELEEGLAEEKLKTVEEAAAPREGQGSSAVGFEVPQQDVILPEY

[10] = biological target: T1, Calcium/calmodulin-dependent protein kinase type IV (Homo sapiens); details: at 10 µM
[11] = biological target: Death-associated protein kinase 1 (Homo sapiens) (UniProt P53355); details: at 10 µM
[12] = biological target: Death-associated protein kinase 2 (Homo sapiens) (UniProt Q9UIK4); details: at 1 µM
[13] = biological target: Death-associated protein kinase 2 (Homo sapiens) (UniProt Q9UIK4); details: at 10 µM
[14] = biological target: T2, Serine/threonine-protein kinase DCLK2 (Homo sapiens) (UniProt Q8N568); details: at 1 µM
T2 sequence (whole entry): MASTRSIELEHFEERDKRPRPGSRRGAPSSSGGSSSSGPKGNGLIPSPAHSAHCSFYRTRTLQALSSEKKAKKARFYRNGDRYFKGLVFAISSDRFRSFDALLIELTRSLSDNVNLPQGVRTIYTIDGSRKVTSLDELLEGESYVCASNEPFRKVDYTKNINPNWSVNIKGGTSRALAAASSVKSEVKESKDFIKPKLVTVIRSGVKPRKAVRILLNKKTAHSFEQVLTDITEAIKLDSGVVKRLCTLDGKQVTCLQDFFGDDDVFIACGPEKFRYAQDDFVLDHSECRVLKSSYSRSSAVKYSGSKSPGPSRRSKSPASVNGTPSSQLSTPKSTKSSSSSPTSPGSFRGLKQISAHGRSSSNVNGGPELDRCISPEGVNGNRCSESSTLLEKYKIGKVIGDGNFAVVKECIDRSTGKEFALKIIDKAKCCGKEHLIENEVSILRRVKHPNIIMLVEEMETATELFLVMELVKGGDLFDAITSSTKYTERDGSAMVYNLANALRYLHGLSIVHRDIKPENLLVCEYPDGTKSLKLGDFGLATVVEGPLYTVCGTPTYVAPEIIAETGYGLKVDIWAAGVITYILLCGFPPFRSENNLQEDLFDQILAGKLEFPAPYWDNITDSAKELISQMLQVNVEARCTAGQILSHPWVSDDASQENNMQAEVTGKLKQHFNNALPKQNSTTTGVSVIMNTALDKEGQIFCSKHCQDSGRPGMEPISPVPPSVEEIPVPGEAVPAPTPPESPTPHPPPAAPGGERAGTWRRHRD

[15] = biological target: T2, Serine/threonine-protein kinase DCLK2 (Homo sapiens); details: at 10 µM
[16] = biological target: T3, Discoidin domain-containing receptor 2 (Homo sapiens) (UniProt Q16832); details: at 1 µM
T3 sequence (whole entry): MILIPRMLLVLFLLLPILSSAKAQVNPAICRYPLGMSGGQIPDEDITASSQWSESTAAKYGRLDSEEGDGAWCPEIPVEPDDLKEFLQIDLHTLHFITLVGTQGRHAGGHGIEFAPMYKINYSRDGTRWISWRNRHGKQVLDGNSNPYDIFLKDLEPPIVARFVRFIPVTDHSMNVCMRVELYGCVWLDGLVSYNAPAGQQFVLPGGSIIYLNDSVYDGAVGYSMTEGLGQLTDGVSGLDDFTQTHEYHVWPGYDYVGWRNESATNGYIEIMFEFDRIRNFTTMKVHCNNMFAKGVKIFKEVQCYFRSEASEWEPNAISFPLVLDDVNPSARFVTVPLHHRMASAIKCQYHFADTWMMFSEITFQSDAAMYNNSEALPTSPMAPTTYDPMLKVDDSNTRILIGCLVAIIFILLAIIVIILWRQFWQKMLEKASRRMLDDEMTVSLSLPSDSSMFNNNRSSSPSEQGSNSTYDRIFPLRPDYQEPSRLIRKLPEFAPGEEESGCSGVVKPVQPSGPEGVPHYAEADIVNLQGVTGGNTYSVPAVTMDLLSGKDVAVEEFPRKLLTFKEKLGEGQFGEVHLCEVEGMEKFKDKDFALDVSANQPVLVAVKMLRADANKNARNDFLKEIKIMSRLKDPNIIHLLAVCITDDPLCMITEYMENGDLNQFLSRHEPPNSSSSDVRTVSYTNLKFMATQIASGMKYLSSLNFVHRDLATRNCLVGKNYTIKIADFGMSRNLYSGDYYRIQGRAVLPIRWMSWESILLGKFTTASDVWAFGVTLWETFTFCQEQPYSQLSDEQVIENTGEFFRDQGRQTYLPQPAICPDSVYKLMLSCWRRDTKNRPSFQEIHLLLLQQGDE

[17] = biological target: T3, Discoidin domain-containing receptor 2 (Homo sapiens); details: at 10 µM
[18] = biological target: T4, Myotonin-protein kinase (Homo sapiens) (UniProt Q09013); details: at 1 µM
T4 sequence (whole entry): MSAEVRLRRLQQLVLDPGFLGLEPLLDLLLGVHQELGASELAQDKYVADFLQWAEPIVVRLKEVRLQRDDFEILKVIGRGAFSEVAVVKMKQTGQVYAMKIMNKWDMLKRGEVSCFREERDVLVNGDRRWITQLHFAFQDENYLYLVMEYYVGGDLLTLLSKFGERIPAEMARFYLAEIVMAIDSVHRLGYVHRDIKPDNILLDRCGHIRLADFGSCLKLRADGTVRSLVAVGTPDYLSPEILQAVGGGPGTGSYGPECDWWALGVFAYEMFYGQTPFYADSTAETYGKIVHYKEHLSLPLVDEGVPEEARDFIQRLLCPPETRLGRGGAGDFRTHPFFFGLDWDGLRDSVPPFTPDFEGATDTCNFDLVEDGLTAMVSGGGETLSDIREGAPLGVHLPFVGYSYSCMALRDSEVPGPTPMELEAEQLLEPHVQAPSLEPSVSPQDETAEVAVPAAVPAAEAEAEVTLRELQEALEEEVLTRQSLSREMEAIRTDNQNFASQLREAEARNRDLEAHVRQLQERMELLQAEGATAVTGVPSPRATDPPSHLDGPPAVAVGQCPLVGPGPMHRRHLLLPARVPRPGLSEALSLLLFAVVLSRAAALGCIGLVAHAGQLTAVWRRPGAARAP

[19] = biological target: T4, Myotonin-protein kinase (Homo sapiens); details: at 10 µM
[20] = biological target: T5, Serine/threonine-protein kinase 17A (Homo sapiens) (UniProt Q9UEE5); details: at 1 µM
T5 sequence (whole entry): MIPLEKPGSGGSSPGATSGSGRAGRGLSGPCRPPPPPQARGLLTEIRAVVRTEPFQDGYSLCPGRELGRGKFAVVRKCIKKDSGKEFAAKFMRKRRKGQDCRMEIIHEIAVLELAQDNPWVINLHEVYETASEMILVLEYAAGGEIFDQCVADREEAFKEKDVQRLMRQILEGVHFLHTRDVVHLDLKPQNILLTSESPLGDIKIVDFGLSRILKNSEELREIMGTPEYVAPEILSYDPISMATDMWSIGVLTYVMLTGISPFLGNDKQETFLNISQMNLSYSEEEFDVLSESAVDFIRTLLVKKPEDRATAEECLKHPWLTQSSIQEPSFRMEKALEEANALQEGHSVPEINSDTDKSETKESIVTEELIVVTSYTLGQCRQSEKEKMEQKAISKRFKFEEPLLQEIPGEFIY

Sequence of Calcium/calmodulin-dependent protein kinase type II subunit beta (Homo sapiens) (Q13554 whole entry): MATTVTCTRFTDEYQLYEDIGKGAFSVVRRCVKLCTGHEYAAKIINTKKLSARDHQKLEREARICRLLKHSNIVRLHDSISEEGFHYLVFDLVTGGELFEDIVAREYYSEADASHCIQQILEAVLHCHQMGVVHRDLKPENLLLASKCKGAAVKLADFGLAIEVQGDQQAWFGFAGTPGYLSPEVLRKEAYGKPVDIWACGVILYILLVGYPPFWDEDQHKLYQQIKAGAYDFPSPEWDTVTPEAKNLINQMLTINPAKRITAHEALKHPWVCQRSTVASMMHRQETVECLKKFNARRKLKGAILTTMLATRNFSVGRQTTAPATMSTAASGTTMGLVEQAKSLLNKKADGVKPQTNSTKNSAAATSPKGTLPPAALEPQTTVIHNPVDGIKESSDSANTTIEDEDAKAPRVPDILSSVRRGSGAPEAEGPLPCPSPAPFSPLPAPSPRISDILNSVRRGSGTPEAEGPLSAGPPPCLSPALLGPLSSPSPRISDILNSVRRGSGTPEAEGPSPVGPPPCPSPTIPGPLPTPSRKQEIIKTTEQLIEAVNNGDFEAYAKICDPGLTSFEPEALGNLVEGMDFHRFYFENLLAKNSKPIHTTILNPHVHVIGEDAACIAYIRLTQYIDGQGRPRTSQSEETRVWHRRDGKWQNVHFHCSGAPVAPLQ
Sequence of Death-associated protein kinase 1 (Homo sapiens) (P53355 whole entry, looked up): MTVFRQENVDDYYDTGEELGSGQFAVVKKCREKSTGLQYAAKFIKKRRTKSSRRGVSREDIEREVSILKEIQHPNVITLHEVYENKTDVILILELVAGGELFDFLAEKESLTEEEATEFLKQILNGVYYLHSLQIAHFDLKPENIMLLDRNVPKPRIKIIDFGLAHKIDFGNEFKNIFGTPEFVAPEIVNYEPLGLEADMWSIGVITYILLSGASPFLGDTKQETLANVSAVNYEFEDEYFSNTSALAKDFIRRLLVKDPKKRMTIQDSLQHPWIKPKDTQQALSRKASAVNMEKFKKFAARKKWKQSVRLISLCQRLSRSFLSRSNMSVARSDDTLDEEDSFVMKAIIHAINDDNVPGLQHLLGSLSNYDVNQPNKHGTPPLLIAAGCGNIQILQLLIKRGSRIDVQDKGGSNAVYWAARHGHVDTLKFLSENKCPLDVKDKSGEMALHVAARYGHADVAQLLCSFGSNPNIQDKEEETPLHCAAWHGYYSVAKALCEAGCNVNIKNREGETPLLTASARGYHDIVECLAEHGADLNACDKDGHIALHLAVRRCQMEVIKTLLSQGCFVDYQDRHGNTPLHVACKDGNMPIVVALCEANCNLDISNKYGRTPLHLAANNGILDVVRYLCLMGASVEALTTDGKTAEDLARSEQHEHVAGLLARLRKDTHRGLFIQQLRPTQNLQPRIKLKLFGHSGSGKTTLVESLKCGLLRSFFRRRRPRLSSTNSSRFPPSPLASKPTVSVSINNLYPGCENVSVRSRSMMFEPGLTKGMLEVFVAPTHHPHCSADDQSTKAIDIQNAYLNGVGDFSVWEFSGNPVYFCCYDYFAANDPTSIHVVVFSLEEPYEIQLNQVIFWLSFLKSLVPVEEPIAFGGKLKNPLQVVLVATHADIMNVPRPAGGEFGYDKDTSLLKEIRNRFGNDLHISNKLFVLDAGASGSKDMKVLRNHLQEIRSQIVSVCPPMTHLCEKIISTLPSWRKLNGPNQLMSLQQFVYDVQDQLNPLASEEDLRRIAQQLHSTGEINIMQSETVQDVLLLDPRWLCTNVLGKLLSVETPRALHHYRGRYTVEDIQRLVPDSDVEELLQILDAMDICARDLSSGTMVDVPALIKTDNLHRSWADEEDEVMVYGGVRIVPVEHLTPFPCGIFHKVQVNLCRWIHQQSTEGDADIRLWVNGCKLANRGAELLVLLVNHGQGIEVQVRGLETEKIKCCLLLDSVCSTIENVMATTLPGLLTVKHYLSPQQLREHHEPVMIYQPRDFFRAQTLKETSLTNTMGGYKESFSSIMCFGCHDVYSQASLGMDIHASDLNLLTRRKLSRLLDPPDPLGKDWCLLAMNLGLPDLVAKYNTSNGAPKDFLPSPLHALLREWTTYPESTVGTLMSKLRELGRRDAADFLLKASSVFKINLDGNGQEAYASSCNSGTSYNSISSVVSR
Sequence of Calcium/calmodulin-dependent protein kinase type 1 (Homo sapiens) (Q14012 whole entry, looked up): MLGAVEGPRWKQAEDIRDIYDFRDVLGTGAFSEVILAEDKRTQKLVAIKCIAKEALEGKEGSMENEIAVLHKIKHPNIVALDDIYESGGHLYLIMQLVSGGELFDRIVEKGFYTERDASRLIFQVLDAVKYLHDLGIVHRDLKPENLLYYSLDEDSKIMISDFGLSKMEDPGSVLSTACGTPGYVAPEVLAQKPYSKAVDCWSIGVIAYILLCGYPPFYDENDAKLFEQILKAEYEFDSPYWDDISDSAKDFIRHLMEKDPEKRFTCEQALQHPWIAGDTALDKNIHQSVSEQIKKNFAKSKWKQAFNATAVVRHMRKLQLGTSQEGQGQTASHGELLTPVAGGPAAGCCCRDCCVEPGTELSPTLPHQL
Sequence of Calcium/calmodulin-dependent protein kinase type II subunit delta (Homo sapiens) (Q13557 whole entry): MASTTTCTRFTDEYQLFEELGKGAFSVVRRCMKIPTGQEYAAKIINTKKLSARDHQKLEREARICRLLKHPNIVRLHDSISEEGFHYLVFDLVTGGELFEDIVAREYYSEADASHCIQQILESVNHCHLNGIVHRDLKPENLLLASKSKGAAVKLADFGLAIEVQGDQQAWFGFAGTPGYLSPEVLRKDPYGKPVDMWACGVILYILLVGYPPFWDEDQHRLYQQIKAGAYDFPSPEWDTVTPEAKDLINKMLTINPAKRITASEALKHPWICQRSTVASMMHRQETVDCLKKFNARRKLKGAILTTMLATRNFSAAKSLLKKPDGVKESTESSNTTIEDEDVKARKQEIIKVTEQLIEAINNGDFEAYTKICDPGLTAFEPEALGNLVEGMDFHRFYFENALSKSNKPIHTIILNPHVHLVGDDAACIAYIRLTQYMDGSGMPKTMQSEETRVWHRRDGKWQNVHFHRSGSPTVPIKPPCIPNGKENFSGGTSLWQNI
Sequence of Calcium/calmodulin-dependent protein kinase type II subunit gamma (Homo sapiens) (Q13555 whole entry): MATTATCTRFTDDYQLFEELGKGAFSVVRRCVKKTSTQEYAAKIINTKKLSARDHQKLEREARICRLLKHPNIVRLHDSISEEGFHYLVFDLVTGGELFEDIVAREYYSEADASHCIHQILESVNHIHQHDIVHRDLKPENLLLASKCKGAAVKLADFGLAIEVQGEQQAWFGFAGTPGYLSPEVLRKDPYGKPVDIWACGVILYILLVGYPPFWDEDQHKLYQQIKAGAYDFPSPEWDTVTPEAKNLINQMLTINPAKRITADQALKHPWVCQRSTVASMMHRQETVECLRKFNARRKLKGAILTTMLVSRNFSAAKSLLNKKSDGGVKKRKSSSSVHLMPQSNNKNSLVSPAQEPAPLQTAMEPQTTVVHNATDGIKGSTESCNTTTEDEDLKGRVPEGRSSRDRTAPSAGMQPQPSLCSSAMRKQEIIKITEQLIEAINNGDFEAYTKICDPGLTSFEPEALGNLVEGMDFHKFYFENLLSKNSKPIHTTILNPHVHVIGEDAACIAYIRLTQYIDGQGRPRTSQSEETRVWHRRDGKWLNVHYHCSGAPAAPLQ
Sequence of Death-associated protein kinase 2 (Homo sapiens) (Q9UIK4 whole entry, looked up): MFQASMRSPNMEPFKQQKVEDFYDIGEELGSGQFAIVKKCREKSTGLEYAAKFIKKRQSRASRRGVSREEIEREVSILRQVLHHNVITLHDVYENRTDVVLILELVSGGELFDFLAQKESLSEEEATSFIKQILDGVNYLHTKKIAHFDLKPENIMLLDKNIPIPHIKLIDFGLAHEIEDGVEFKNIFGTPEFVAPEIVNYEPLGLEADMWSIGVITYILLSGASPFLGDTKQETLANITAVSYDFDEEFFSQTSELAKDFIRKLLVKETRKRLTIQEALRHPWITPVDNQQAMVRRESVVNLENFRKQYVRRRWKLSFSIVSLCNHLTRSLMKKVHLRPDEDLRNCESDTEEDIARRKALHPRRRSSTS

| Structure (SMILES) | residual activity [1] | residual activity [2] | residual activity [3] | residual activity [4] | residual activity [5] | residual activity [6] | residual activity [7] | residual activity [8] | residual activity [9] | residual activity [10] | residual activity [11] | residual activity [12] | residual activity [13] | residual activity [14] | residual activity [15] | residual activity [16] | residual activity [17] | residual activity [18] | residual activity [19] | residual activity [20] |
| --- | --- | --- | --- | --- | --- | --- | --- | --- | --- | --- | --- | --- | --- | --- | --- | --- | --- | --- | --- | --- |
| CC(C)n1cnc2/c(=N/c3cccc(Cl)c3)nc(NCCO)[nH]c21 | 87% | 71% | 75% | 41% | 13% | 6% | 19% | 11% | 103% | 66% | 94% | 104% | 98% | 103% | 94% | 94% | 93% | 124% | 74% |  |
| Cc1ccc(NC2=CC(=O)c3sc(C)nc3C2=O)cc1 | 92% | 74% | 89% | 81% | 104% | 98% | 95% | 98% | 113% | 96% | 89% | 99% | 94% | 118% | 93% | 94% | 101% | 121% | 91% | 109% |
| O=C1NC(=O)/C(=C/c2ccc3c(c2)OC(F)(F)O3)S1 | 86% | 83% | 94% | 71% | 102% | 86% | 106% | 82% | 99% | 72% | 81% | 95% | 96% | 110% | 66% | 130% | 105% | 104% | 104% | 118% |
| COc1ccc(C(=O)Nc2sc3c(c2C(N)=O)CCCC3)cc1OC | 102% | 75% | 83% | 73% | 86% | 66% | 86% | 66% | 107% | 85% | 86% | 90% | 105% | 86% | 61% | 101% | 98% | 113% | 127% | 125% |
| Cn1nc2c3c(cccc31)C(=O)c1ccccc1-2 | 75% | 74% | 77% | 67% | 87% | 37% | 85% | 36% | 96% | 62% | 77% | 93% | 76% | 75% | 89% | 100% | 104% | 127% | 84% | 50% |
| CO[C@H]1[C@@H](OC)C[C@H](C)[C@@H](OC)C2=CC(=O)C=C(NC(=O)/C(C)=C/C=C/[C@H](OC)[C@@H](OC(N)=O)/C(C)=C/[C@@H]1C)C2=O | 115% | 88% | 97% | 93% | 107% | 100% | 102% | 110% | 89% | 81% | 78% | 104% | 114% | 89% | 75% | 98% | 99% | 147% | 127% | 86% |
